The nature of assay [1]: ATG_PBREM_CIS: Attagene CIS-FACTORIAL HepG2 Assay for human Phenobarbital-responsive Enhancer Module (PBREM) (AID 2282955). The following applies: HepG2 PBREM cis-reporter, Attagene multiplexed transcription; actives raise or lower the signal. In short, it runs like this: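 Readout: reporter mRNA, fluorescent RT-PCR fragments separated by capillary electrophoresis. System: HepG2 transiently transfected with cis-regulated reporter units. Exposure: 24 h. Analysis: bidirectional, DMSO baseline.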

The target of assay [2] is Paired box protein Pax-6 (Homo sapiens) (UniProt P26367). Put plainly: ATG_Pax6_CIS: Attagene CIS-FACTORIAL HepG2 Assay for human Paired Box 6 (PAX6) (AID 2282956). The following applies: HepG2 CIS-FACTORIAL PAX6 reporter transcription, RNA readout; actives raise or lower the signal. In short, it runs like this: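 Multiplexed cis-reporter HepG2 system; 24 h treatment; reporter mRNA read by RT-PCR/CE fluorescence; bidirectional fit vs DMSO.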
Sequence of Paired box protein Pax-6 (Homo sapiens) (P26367 whole entry, looked up): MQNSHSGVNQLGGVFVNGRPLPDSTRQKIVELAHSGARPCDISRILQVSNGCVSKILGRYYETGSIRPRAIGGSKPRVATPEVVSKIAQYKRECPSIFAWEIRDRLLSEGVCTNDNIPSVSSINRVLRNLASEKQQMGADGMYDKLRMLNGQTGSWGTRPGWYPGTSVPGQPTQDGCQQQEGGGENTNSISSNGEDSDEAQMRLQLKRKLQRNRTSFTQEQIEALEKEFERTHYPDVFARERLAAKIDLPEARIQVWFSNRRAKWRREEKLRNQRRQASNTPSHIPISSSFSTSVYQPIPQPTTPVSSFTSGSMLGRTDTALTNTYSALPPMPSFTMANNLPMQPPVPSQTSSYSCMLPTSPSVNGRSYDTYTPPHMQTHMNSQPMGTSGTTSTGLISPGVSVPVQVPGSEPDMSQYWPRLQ

Assay [3] in a line: ATG_PXRE_CIS: Attagene CIS-FACTORIAL HepG2 Assay for human Pregnane X Receptor Element (PXRE) (AID 2282957). The following applies: HepG2 Attagene CIS-FACTORIAL PXRE reporter, mRNA; actives raise or lower the signal. In a few lines:
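Transfect HepG2 with MRTUs (cis promoter elements); dose chemical, incubate 24 h; isolate RNA, RT with oligo(dT), PCR, 6-FAM label, HpaI cut, CE. Gain/loss fit vs DMSO.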

Assay [4] in a line: ATG_PPRE_CIS: Attagene CIS-FACTORIAL HepG2 Assay for human Peroxisome Proliferator-activated Response Element (PPRE) (AID 2282958). The following applies: HepG2 PPRE cis-element reporter, Attagene transcription factor profiling; actives raise or lower the signal. In short, it runs like this:
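After human HepG2 hepatoma cells were transiently transfected with cis-promoter reporter constructs, they were exposed to test chemicals for 24 hours. Reporter RNA was then reverse-transcribed, PCR-amplified, FAM-labeled, HpaI-digested and quantified by capillary electrophoresis.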

Assay [5] can be described thus: ATG_Sox_CIS: Attagene CIS-FACTORIAL HepG2 Assay for human SRY-box transcription factor (SOX) (AID 2282960). The following applies: HepG2 Attagene cis-factorial SOX reporter, mRNA; actives raise or lower the signal. In a few lines:
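Using transiently transfected HepG2 cells, reporter transcription driven by cis elements was assessed 24 h after dosing. Signal was fluorescence of capillary-separated RT-PCR products, with DMSO defining baseline activity.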

For assay [6], the target named is Transcription factor Sp1 (Homo sapiens) (UniProt P08047). The assay is described as follows: ATG_Sp1_CIS: Attagene CIS-FACTORIAL HepG2 Assay for human Specificity Protein 1 (Sp1) (AID 2282961). The following applies: HepG2 Sp1 cis-reporter transcription, actives raise or lower the signal. In a few lines:
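After transient transfection of HepG2 cells with cis-promoter reporter units and 24 h chemical treatment, reporter transcripts were quantified by RT-PCR and capillary electrophoresis fluorescence. Gain- and loss-of-signal fitted against DMSO.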

Assay [7] in a line: ATG_SREBP_CIS: Attagene CIS-FACTORIAL HepG2 Assay for human Sterol Regulatory Element Binding (SREBP) (AID 2282962). The following applies: HepG2 Attagene cis-factorial SREBP reporter, mRNA; actives raise or lower the signal. In short, it runs like this: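 mRNA induction of transfected cis-promoter reporters in HepG2 cells, 24 h post-dose. Detection: RT-PCR with 6-FAM-labelled products, HpaI digest, capillary electrophoresis. DMSO served as negative control and baseline.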

The target of assay [8] is Signal transducer and activator of transcription 3 (Homo sapiens) (UniProt P40763). Put plainly: ATG_STAT3_CIS: Attagene CIS-FACTORIAL HepG2 Assay for human Signal Transducer and Activator of Transcription 3 (STAT3) (AID 2282963). The following applies: HepG2, Attagene cis-factorial STAT3 reporter transcription; actives raise or lower the signal. In a few lines: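 Endogenous STAT3-responsive cis-element activity was read in transiently transfected HepG2 cells after 24 h treatment. Reporter transcripts were quantified via RT-PCR and capillary electrophoresis, with DMSO as negative control and bidirectional curve fitting.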
Sequence of Signal transducer and activator of transcription 3 (Homo sapiens) (P40763 whole entry, looked up): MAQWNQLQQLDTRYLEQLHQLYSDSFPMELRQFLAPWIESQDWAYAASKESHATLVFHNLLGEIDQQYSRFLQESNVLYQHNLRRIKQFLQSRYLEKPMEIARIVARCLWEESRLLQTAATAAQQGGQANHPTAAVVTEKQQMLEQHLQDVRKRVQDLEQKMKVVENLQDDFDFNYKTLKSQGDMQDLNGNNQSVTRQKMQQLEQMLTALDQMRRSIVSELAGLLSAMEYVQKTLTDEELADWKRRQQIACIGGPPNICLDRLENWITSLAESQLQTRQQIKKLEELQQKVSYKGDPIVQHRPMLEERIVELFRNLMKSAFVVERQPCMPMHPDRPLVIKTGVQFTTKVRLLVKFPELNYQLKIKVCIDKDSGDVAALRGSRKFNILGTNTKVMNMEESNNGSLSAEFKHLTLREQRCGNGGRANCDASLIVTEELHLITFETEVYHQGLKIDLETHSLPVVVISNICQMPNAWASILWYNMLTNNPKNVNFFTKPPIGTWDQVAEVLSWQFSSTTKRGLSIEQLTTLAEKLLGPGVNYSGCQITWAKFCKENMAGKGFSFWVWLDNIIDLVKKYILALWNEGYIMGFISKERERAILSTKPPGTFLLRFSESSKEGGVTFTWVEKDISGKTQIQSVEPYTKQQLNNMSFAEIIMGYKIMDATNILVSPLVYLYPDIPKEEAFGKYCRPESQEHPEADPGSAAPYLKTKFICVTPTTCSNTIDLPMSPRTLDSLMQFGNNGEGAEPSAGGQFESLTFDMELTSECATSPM

Assay [9] can be described thus: ATG_TA_CIS: Attagene CIS-FACTORIAL HepG2 Assay for human TA Basal Promoter (AID 2282964). The following applies: HepG2 Attagene CIS-factorial TA basal promoter reporter; actives raise or lower the signal. In a few lines:
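Steps: transfect HepG2 with MRTUs; dose 24 h; isolate RNA, DNase-treat, reverse-transcribe; PCR and FAM-label reporter cDNA; digest with HpaI 2h at 37 C; run capillary electrophoresis. Activity fitted both directions against DMSO.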

Assay [10] in a line: ATG_TCF_b_cat_CIS: Attagene CIS-FACTORIAL HepG2 Assay for human T-Cell-Factor with beta-catenin (TCF/b-cat) (AID 2282965). The following applies: HepG2 TCF/beta-catenin cis-reporter transcription, actives raise or lower the signal. In short, it runs like this: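 Endogenous TCF/LEF activity read as reporter transcript level via RT-PCR and capillary electrophoresis fluorescence in transfected HepG2, 24 h exposure; gain or loss of signal fitted against DMSO controls.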

The nature of assay [11]: ATG_TAL_CIS: Attagene CIS-FACTORIAL HepG2 Assay for human TAL Basal Promoter (AID 2282966).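 Further: background control endpoint measuring basal TAL promoter reporter mRNA not a specific factor.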 The following applies: HepG2 Attagene cis-factorial TAL promoter reporter; actives raise or lower the signal. In a few lines:
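Fluorescence of labelled reporter cDNA fragments, resolved by capillary electrophoresis, gave the readout. Human HepG2 liver cells carried transiently transfected cis-element reporter units and were treated for 24 hours; activity was fitted bidirectionally against DMSO.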

The nature of assay [12]: ATG_TGFb_CIS: Attagene CIS-FACTORIAL HepG2 Assay for human Transforming Growth Factor (TGF) (AID 2282967). The following applies: HepG2 Attagene CIS TGFb reporter, mRNA transcription; actives raise or lower the signal. In a few lines: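 Cells were dosed for 24 hours, after which total RNA was reverse-transcribed and reporter sequences amplified, labeled and sized by capillary electrophoresis. Activity was fitted in both directions against DMSO.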

The nature of assay [13]: ATG_VDRE_CIS: Attagene CIS-FACTORIAL HepG2 Assay for human Vitamin D Receptor Element (VDRE) (AID 2282968). The following applies: HepG2 VDRE cis-reporter transcription, actives raise or lower the signal. In short, it runs like this: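 Reporter mRNA induction, quantified by capillary electrophoresis of fluorescently labelled RT-PCR products, was read 24 h after dosing HepG2 cells carrying transiently transfected cis-regulated reporter units; gain or loss relative to DMSO.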

Assay [14] has as its target Estrogen receptor (Homo sapiens) (UniProt P03372). The assay is described as follows: ATG_ERa_TRANS: Attagene TRANS-FACTORIAL HepG2 Assay for human Estrogen Receptor alpha (ERa) (AID 2282970; active means hit-call score of the fitted dose curve at least 0.9, where 1 is the maximum). The following applies: HepG2 Attagene TRANS ERa GAL4 reporter, mRNA. In a few lines: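 Human liver HepG2, transient transfection of multiple GAL4-UAS reporter units; TRANS format (exogenous NR-Gal4 chimera). 24 h dosing. Readout: reporter mRNA, RT-PCR, 6-FAM primer extension, HpaI digest, capillary electrophoresis. Positive direction vs DMSO.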

For assay [15], the target named is X-box-binding protein 1 (Homo sapiens) (UniProt P17861). The assay is described as follows: ATG_Xbp1_CIS: Attagene CIS-FACTORIAL HepG2 Assay for human X-box Binding Protein 1 (XBP1) (AID 2282972). The following applies: HepG2 XBP1 cis-element reporter, Attagene multiplex; actives raise or lower the signal. In short, it runs like this:
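Fluorescence-labelled cDNA fragments from reporter transcripts, separated by capillary electrophoresis, give the signal. Source: HepG2 cells transfected with promoter-driven reporter units, harvested 24 h post-dose. DMSO served as reference for bidirectional curve fitting.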

The nature of assay [16]: ATG_M_19_TRANS: Attagene TRANS-FACTORIAL HepG2 Assay for M19 Transcription Factor (Internal Marker) (AID 2282974; active means hit-call score of the fitted dose curve at least 0.9, where 1 is the maximum). The following applies: HepG2 Attagene TRANS-FACTORIAL M19 internal marker reporter. In short, it runs like this:
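Gain-of-signal in reporter mRNA, relative to DMSO, was scored from capillary electrophoresis fluorescence. HepG2 cells carried transiently transfected multiple reporter transcription units and were incubated with test chemicals for 24 h.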

Assay [17] is described as follows: ATG_GAL4_TRANS: Attagene TRANS-FACTORIAL HepG2 Assay for GAL4 (Internal Marker) (AID 2282976; active means hit-call score of the fitted dose curve at least 0.9, where 1 is the maximum). The following applies: HepG2 Attagene TRANS GAL4 internal marker reporter. In short, it runs like this:
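First, HepG2 cells were transfected with reporter units under GAL4-UAS control. Next, they were treated with chemical for 24 h. Finally, RNA was reverse-transcribed, PCR-amplified, FAM-labelled and resolved by capillary electrophoresis, with induction scored against DMSO.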

A short description of assay [18]: ATG_RORE_CIS: Attagene CIS-FACTORIAL HepG2 Assay for human RAR-related Orphan Receptor Element (RORE) (AID 2282959). The following applies: HepG2 Attagene cis-factorial RORE reporter, mRNA; actives raise or lower the signal. In short, it runs like this:
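Measured here: transcript induction of a cis-regulated reporter in HepG2 cells transiently transfected via FuGene 6. After 24 h, RNA was processed by RT-PCR and fluorescent capillary electrophoresis; DMSO defined baseline activity.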

The target of assay [19] is Nuclear receptor subfamily 1 group I member 3 (Homo sapiens) (UniProt Q14994). Put plainly: ATG_CAR_TRANS: Attagene TRANS-FACTORIAL HepG2 Assay for human Constitutive Androstane Receptor (CAR) (AID 2282969; active means hit-call score of the fitted dose curve at least 0.9, where 1 is the maximum;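 further: activators raise reporter mRNA above DMSO so AC50 marks induction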). The following applies: HepG2 Attagene TRANS-FACTORIAL CAR reporter. In short, it runs like this: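 Readout is reporter mRNA induction, quantified by fluorescent primer extension and capillary electrophoresis after RT-PCR. Cells were HepG2 transiently carrying chimeric NR-Gal4 constructs with GAL4-UAS reporters, treated for 24 h; activity scored upward from DMSO.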
Sequence of Nuclear receptor subfamily 1 group I member 3 (Homo sapiens) (Q14994 whole entry, looked up, the tested form may be a part): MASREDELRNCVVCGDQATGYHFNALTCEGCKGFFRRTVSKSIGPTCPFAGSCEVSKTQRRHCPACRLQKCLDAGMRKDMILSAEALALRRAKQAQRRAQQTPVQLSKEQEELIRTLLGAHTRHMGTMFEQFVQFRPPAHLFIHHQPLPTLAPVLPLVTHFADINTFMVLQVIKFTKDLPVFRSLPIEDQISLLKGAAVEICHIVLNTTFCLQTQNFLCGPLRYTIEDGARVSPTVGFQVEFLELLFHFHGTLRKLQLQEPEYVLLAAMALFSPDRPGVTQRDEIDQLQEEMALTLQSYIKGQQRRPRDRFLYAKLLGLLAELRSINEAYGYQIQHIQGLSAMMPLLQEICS

In assay [20] the target is Steroid hormone receptor ERR1 (Homo sapiens) (UniProt P11474). Put plainly: ATG_ERRa_TRANS: Attagene TRANS-FACTORIAL HepG2 Assay for human Estrogen-Related Receptor alpha (ERRa) (AID 2282971; active means hit-call score of the fitted dose curve at least 0.9, where 1 is the maximum). The following applies: HepG2 Attagene TRANS reporter, ERRa transactivation. In a few lines:
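Reporter transcript induction was quantified by RT-PCR and capillary electrophoresis of FAM-labelled, HpaI-cut products after 24 h treatment of HepG2 cells carrying transiently transfected GAL4-UAS reporter units and an exogenous ERRa-Gal4 fusion; activity scored as increase over DMSO.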

Records with an inconclusive call do not appear. The source made the active and inactive calls. How the source made its calls, unless noted: active means hit-call score of the fitted dose curve at least 0.9, where 1 is the maximum; inactive means score below 0.9.

Sequence of X-box-binding protein 1 (Homo sapiens) (P17861 whole entry, looked up, the tested form may be a part): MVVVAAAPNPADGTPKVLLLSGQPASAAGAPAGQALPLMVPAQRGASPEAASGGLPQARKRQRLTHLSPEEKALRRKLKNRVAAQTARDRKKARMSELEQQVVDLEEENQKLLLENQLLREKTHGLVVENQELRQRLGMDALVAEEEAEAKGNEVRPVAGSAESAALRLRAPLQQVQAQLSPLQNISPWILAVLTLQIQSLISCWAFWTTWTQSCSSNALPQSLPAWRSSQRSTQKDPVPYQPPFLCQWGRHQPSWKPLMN
Sequence of Transcription factor Sp1 (Homo sapiens) (P08047 whole entry, looked up): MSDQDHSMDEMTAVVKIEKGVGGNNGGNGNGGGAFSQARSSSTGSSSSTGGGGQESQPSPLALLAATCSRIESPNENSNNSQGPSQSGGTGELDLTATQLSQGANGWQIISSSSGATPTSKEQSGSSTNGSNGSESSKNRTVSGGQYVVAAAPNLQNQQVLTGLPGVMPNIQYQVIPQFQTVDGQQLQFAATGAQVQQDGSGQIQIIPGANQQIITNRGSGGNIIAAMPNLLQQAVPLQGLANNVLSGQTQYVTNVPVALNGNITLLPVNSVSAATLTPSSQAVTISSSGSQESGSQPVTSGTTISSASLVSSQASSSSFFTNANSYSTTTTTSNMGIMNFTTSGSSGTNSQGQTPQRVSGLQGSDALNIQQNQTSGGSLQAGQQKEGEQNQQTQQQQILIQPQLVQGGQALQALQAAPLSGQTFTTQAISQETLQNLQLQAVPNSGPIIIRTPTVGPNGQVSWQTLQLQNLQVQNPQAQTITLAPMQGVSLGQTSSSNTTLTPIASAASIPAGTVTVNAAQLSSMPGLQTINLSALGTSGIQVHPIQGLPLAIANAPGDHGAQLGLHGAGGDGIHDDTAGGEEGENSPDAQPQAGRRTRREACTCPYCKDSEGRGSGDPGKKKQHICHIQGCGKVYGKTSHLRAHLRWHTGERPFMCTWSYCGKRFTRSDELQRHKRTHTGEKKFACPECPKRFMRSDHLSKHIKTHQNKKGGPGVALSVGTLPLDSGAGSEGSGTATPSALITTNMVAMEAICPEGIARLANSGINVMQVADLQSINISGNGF
Sequence of Estrogen receptor (Homo sapiens) (P03372 whole entry, looked up, the tested form may be a part): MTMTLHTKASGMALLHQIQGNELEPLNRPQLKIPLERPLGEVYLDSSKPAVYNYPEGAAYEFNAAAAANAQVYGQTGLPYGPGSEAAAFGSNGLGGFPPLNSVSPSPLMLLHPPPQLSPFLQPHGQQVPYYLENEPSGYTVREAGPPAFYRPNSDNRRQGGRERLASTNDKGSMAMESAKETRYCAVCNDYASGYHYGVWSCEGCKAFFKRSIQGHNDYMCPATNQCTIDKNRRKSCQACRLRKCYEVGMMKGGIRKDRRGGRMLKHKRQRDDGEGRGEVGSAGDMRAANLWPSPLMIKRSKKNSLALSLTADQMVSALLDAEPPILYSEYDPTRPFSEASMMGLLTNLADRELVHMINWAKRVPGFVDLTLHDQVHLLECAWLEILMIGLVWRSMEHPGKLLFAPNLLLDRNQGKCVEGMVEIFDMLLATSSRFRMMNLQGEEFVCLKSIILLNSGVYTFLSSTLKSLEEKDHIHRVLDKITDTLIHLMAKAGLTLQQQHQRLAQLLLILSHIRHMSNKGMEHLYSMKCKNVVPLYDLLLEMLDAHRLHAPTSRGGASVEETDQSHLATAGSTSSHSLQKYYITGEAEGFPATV
Sequence of Steroid hormone receptor ERR1 (Homo sapiens) (P11474 whole entry, looked up, the tested form may be a part): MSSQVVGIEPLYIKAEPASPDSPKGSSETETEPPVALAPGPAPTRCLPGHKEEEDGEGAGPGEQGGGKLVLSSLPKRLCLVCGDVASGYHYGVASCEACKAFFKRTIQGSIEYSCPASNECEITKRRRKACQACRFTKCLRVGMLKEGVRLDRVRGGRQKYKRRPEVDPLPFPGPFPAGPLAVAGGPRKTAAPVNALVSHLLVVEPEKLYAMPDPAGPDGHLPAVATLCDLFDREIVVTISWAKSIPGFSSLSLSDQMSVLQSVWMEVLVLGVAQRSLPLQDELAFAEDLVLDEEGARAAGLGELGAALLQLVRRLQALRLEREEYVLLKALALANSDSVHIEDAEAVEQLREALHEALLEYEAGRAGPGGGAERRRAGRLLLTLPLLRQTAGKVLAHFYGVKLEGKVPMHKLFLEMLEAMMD

One may read the AC50 as the concentration at which the activity in the assay is half-maximal. With `Cc1ccc(S(=O)(=O)C(I)I)cc1`, the result in assay [1], in assay [5], in assay [9], in [11], in assay [12] and in assay [14] was inactive. The AC50 in [2] was 14.9 µM (active); in [3] it was 8.89 µM (active); in [4] it was 62.5 µM (active); in assay [6], 9.07 µM (active); in assay [7], 4.34 µM (active); in assay [8], 7.8 µM (active). For the same molecule, the AC50 in assay [10] is 8.97 µM (active); in assay [13], 9.01 µM (active); in assay [15], 7.84 µM (active).
With `CCOC(=O)CCC(C)=O`, the outcome in assay [1], in assay [2], in assay [3], in assay [4], in assay [5] and in assay [6] was inactive. Also, the call in [7], in assay [8], in [9], in assay [11], in assay [12] and in assay [13] was inactive. The outcome in [14], in [15], in [16] and in assay [17] was inactive.
With `O=C(O)C(F)(F)C(F)(F)C(F)(F)OC(F)(F)F`, the result in [1], in assay [2], in assay [3], in assay [4], in assay [18] and in [5] was inactive. The call in assay [6], in assay [7], in [8], in assay [10], in [11] and in [12] was inactive. Further, the molecule was classed as inactive in assay [13], in assay [19], in assay [15], in assay [16] and in [17].
For the molecule `Cc1ccc(O)cn1`, the outcome in [1], in [2], in [3], in [4], in [18] and in assay [5] was inactive. For the same molecule, the molecule was classed as inactive in assay [6], in assay [7], in [8], in [11], in assay [12] and in assay [13]. The call in [19], in assay [20], in assay [15], in assay [16] and in [17] was inactive.
